# Laboratory results from the supplement of paper PMC6555819.
# Tested on: VDR:RXRa (NR concentration 270 nM, RXRa partner concentration 90 nM)
# Experiment: PBM binding z-score (relative to random genomic background probes); higher = stronger binding; sequences stand for … in GC…GCGATTGACAGCGTAGAATGAAGG
# Protocol: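 Protein-binding microarray (Agilent 4x180K custom design, double-stranded 60-nt probes: 5' GC cap, 34-nt variable region, 24-nt constant primer region; full probe sequence given). Purified or IVT nuclear receptor:RXRα heterodimers (3:1 NR:RXRα, mostly 270:90 nM) or homodimers were incubated for 1 h in PBS with 2% milk and no ligand, then detected with Alexa488 antibodies. Fluorescence from o1-orientation probes (~5 replicates averaged) was converted to z-scores against 500 random hg19 background probes. Variable regions are seed direct-repeat (DR0–DR5) sites, all their single-nucleotide variants and half-site ablations.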
row,Sequence,PBM binding z-score
1,TAGCCTAGATCATTCAGGGGCCAGTATAGAAAGC,-0.321
2,AGAATGCGGTTATTAAGATCAGGGAATTGCGGTC,-0.302
3,GCTGCTAGGTTAGGTTGGTCAGCTAACGGGTACG,-0.323
4,TTATCAAGGTGAGCTGAGGTCGTTGATCCAACTC,3.93
5,TCTTCTAGGTCAGTTGGTCAGCTAACGAGCTGCC,1.3
6,GTACCATGGTGAATAGGTCGTTGATGAGTAGGCG,-0.0102
7,AATACAGGGTCATCGTCGGCCAGAGTACGCACAG,5
8,CAGACTAGGTCAAGAGGTCAAAGTCCGCTTCCCG,5.97
9,GCTAGTTGGTCAGTAAAAGCTCACACACCGGTCG,-0.481
10,GCTATTAGTTGAAAGGGTAACCGAATGATTCTCG,0.289
11,AATACAGGGTCACTAGGCCAGAATAGGTACGAAT,4.2
12,CTCGCAAGGTCGGTTGAGGTGAGTATACGGATAA,1.21
13,TCGAGTAGGTTAGTCGGGCCATTCAGCCAACATA,0.761
14,GCTTGTAGATCATGGTTAAGAAAGACTAAGCTAA,-0.404
15,CCTCGCAGGCCAATCTGGGTCACTCAAGGCTTGA,0.596
16,AGAATGAGGTTATTAATATCAGGGAATTGCGGTC,1.27
17,TCTATTAGTTGATTAGGGCATCCGAAACAGCGGA,0.719
18,GGAACGACGGCAAGTTGATAGCAGAGTTTGATGG,-0.532
19,ATCTCTAGGTAAAGATAGTTCACTGAATGCAAAT,1.37
20,TAGCCTAGGTCATTCAGGGGCCAGTCTAGAAAGC,2.76

row,Sequence,PBM binding z-score
1,ACTTACGGGTCAACAAGGTTATAGCACGCGTATA,7.08
2,TCTAGTAGATCAATAGAGGTTAAGAAAGTGCGCT,1.84
3,CGAACTAGGTCAAAGGTCAAAGTCGAGCCAACCA,6.78
4,GCGACTGGTGCATCAGCAGGTTACCATAACTTAA,-0.435
5,CCTGCTAGGTCAATGTTCAGCTAAAGCAGCTCGC,1.05
6,ATCGAAAGGTCGTGAGGTGAGTGTACAGAAAGGC,3.63
7,CCTACTGGGCCGAAAAGGTCATTGATGCCGATAA,4.48
8,GCAGACAGGTTAAACGCAGGTAACTCAGGGTGGC,0.135
9,CATACTAGGTCAAGGTCAAAGTCGGTTTGTGCCA,5.31
10,TCTCGGAGTACACGAAGGTCAGAGCTTTCCAGAG,2.27
11,ACTATTAGTTGAGACGAGGGCACCCGATAGGTTG,0.529
12,AGTCAAAGTTCATCTAGGTAACTTAAGATATGCT,4.95
13,GCTGGTAGGTCAGGTTGGTCAGCTAACGGGTACG,1.04
14,TCTATTAGTCGAAGGGCAACCGACGAGTCCGTTT,0.789
15,CCGACAGGGGCATAAGGTTACCATAAGCCAGCCC,1.1
16,ATACCAAGGTGATCTTGAGGTCGTTGATACTAAC,3.57
17,GGAACGAGGGCCTTCGAGTTGATAGCATGGCGAT,-0.0234
18,AGTACAGGGTCATCGTAGGCCAGAGTACGCACAG,5.08
19,ATCTCTAGGTAACAAGTTCAGTGAGAGAGAGGAC,2.22
20,ATATGTAGGTTACATCCCGGTCATTCAGGCTATG,1.79
